# Source: PubChem BioAssay
# The source made the active and inactive calls. Unless noted, no rule for the calls is given here.
# Experiments:
# [1] = HepG2 liver cancer cell viability effects, profiling panel, resazurin fluorescence, 24 h, PK04 Diversity Set (AID 1172); conditions: higher = more signal
# [2] = basal S. cerevisiae growth modulation, no modifier, primary screen, OD600, strain BY4716, 24 h, basal condition (AID 1173); conditions: OD600, 24 h, higher = more signal, called active from +8 up or from −8 down
# [3] = MM1S myeloma cell viability, profiling panel, resazurin fluorescence, basal, 24 h, PK04 Diversity Set (AID 1174); conditions: higher = more signal, called active from +8 up or from −8 down;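 also: MM1S multiple myeloma cell line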
# [4] = target: Dihydroorotate dehydrogenase (quinone), mitochondrial (Plasmodium falciparum (isolate 3D7)) (UniProt Q08210); experiment: PfDHODH enzyme inhibitors, primary screen, biochemical, C-terminal His tag, absorbance 600 nm (AID 1175); conditions: DCIP absorbance 600 nm, higher = more signal, called active from +8 up or from −8 down;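 also: recombinant parasite enzyme with a five histidine tag at its C terminus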
# [5] = P. aeruginosa biofilm formation inhibitors, primary screen, strain PAO1, LB-PBS medium, absorbance 600 nm (AID 1176); conditions: P. aeruginosa PAO1 growth/biofilm, A600, 12 h; higher = more signal
# [6] = S. cerevisiae RM11-1a growth modifiers, primary screen, strain RM11-1a, OD600, basal, 24 h (AID 1177); conditions: OD600, 24 h, higher = more signal, called active from +8 up or from −8 down;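 also: cultures grown under basal conditions with no added stressor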
# [7] = E. coli acrAB mutant growth effects, primary screen, E. coli filamentation inducers, strain DRC39, OD650, 24 h (AID 1178); conditions: higher = more signal, called active from +8 up or from −8 down;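 also: growth measured as culture turbidity by optical density at 650 nm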
# [8] = E. coli acrAB mutant growth effects, primary screen, E. coli filamentation inducers, strain DRC39, OD650, 48 h (AID 1179);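 also: screen aims at cell division blockers that make cells filament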; conditions: E. coli DRC39 delta-acrAB growth, higher = more signal, called active from +8 up or from −8 down
# [9] = RPMI8226 myeloma cell viability, profiling panel, resazurin fluorescence, basal, 24 h, PK04 Diversity Set (AID 1180); conditions: higher = more signal;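 also: RPMI8826 multiple myeloma cell line at 5000 cells per well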
# [10] = target: E3 ubiquitin-protein ligase XIAP (Homo sapiens) (UniProt P98170); experiment: XIAP binders, primary screen, biophysical, small-molecule microarray, fluorescence 635 nm (AID 1181); conditions: small-molecule microarray binding, higher = more signal;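 also: score merges 667 nm emission and signal to noise over triplicate slides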
# [11] = system: XIP peptide (Xip251-270) binding; experiment: small-molecule binders of XIP peptide, primary screen, biochemical, small-molecule microarray, fluorescence 635/667 nm, 0.1 µg/mL protein (AID 1182); conditions: fluorescent protein binding, 635 nm, higher = more signal, called active from +8 up or from −8 down
# XIP peptide (Xip251-270) = experiment: small-molecule binders of XIP peptide, primary screen, biochemical, small-molecule microarray, fluorescence 635/667 nm, 0.5 µg/mL protein (AID 1183); conditions: small-molecule microarray binding, fluorescence 635 nm; higher = more signal
# [12] = Plasmodium falciparum growth inhibition, primary screen, strain 3D7, DAPI fluorescence, 100 nL (AID 1184);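 also: parasites grown inside human red blood cells in medium with human serum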; conditions: P. falciparum 3D7 growth, 3 d, higher = more signal
# [13] = target: Homeobox protein Hox-A13 (Mus musculus) (UniProt Q62424); experiment: inhibitors of HoxA13-DNA binding, primary screen, biochemical, fluorescence polarization, labeled oligonucleotide (AID 1185); conditions: 15 min, higher = more signal, called active from +8 up or from −8 down
# [14] = inhibitors of hydroxyurea-induced Chk1 phosphorylation, primary screen, imaging, HeLa, phospho-Chk1 antibody, percent positive cells (AID 1186); conditions: hydroxyurea-induced phospho-Chk1 immunofluorescence imaging, higher = more signal
# [15] = inhibitors of hydroxyurea-induced Chk1 phosphorylation, primary screen, imaging, HeLa, phospho-Chk1 nuclear intensity (AID 1187); conditions: hydroxyurea-induced phospho-Chk1 immunofluorescence imaging, higher = more signal
# Dihydroorotate dehydrogenase (quinone), mitochondrial (Plasmodium falciparum (isolate 3D7)), sequence (Q08210 whole entry, looked up): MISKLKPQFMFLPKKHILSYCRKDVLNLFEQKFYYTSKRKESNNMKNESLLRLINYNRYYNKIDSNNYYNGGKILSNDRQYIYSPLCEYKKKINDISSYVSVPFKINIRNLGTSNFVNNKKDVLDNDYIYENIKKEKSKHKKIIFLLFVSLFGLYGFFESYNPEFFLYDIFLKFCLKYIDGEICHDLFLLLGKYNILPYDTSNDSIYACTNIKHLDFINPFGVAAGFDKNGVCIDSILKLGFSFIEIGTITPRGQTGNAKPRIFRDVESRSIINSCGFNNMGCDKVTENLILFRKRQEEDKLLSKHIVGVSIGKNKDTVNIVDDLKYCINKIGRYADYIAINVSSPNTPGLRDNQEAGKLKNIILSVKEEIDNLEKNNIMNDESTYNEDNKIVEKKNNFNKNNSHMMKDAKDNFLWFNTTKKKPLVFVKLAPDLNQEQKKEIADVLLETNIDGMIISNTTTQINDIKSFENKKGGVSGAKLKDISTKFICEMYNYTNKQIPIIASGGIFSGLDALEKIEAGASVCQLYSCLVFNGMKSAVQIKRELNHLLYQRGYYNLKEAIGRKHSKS
# E3 ubiquitin-protein ligase XIAP (Homo sapiens), sequence (P98170 whole entry, looked up): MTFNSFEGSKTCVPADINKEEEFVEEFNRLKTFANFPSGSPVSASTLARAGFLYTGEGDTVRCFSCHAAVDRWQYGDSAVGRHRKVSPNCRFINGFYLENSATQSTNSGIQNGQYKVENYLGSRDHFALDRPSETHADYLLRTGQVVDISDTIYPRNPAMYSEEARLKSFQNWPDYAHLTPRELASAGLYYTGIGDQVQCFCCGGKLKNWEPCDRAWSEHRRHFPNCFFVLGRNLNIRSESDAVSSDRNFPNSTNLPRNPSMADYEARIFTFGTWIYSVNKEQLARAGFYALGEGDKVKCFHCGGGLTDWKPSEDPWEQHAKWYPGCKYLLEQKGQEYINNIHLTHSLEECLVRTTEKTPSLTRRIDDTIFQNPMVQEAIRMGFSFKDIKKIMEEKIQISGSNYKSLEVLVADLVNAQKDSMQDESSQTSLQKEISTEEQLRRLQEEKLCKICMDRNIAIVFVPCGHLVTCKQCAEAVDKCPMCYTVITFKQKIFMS
# Homeobox protein Hox-A13 (Mus musculus), sequence (Q62424 whole entry, looked up): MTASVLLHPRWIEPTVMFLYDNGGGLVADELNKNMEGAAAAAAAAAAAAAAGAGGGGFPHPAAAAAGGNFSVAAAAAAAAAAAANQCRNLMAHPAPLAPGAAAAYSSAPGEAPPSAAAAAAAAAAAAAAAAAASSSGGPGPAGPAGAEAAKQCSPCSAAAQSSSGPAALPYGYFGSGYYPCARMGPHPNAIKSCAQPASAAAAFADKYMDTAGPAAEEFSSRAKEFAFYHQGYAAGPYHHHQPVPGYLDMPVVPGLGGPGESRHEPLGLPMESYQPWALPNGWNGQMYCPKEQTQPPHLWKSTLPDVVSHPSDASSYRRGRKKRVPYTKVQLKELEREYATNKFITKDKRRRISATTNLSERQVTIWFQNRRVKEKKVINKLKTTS
SMILES,z-score [1],z-score [2],z-score [3],composite z-score [4],z-score [5],z-score [6],z-score [7],z-score [8],z-score [9],composite z-score [10],composite z-score [11],composite z-score (XIP peptide (Xip251-270)),z-score [12],z-score [13],z-score [14],z-score [15]
C=CC[C@@]1(C(=O)O)N=C(c2ccc(OCCCO)cc2)O[C@@H]1c1ccccc1CN=[N+]=[N-],0.793,-2.58 (inactive),0.747 (inactive),-0.0013 (inactive),-0.043 (inactive),-0.534 (inactive),0.8 (inactive),0.302 (inactive),1.1,0.565,-0.207 (inactive),0.563,-1.34,-6.29 (inactive),-0.222 (inactive),-0.0145 (inactive)
CO[C@H]1O[C@H](CO)[C@@H](OC(=O)Nc2ccc(C(F)(F)F)cc2)[C@H](OC(=O)Nc2ccccc2-c2ccccc2)[C@@H]1OC(=O)Nc1ccccc1-c1ccccc1,-0.889,0.28 (inactive),-1.74 (inactive),0.0823 (inactive),0.77 (inactive),1.21 (inactive),-1 (inactive),0.0484 (inactive),-0.94,-0.184,1.39 (inactive),0.827,-2.28,-4.13 (inactive),0.206 (inactive),0.0324 (inactive)
CCCCNC(=O)c1ccc(C#C[Si](C)(C)C)c(OC(C)=O)c1,-0.0319,-1.09 (inactive),-0.757 (inactive),-1.4 (inactive),-1.44 (inactive),0.846 (inactive),1.17 (inactive),-0.925 (inactive),0.0873,-0.326,-0.0158 (inactive),-0.351,-1.27,-4.82 (inactive),0.0588 (inactive),0.103 (inactive)
CCOC(=O)C[C@H]1[C@H](OC(=O)c2ccc(C(=O)c3ccccc3)cc2)[C@@H](NC(=O)c2ccc3ccccc3c2)c2cc(OCCCO)ccc2N1C(=O)c1ccc2ccccc2n1,0.213,-0.628 (inactive),0.64 (inactive),0.824 (inactive),-0.595 (inactive),0.351 (inactive),0.571 (inactive),0.534 (inactive),0.395,-0.0726,0.27 (inactive),0.197,-2.68,-1.96 (inactive),-0.318 (inactive),0.25 (inactive)
COCCOC(=O)N1C(=O)[C@@]2(c3cc(C#CCC(C(=O)OC)C(=O)OC)ccc31)[C@H](c1ccc(OCCO)cc1)N1[C@H](c3ccccc3)[C@H](c3ccccc3)OC(=O)[C@H]1[C@@H]2C(=O)N1CCCCCCC1,-0.0464,1.45 (inactive),0.13 (inactive),0.551 (inactive),0.83 (inactive),2.72 (inactive),-0.599 (inactive),0.0786 (inactive),0.174,0.519,0.836 (inactive),0.523,-2.09,-15.5 (active),-0.181 (inactive),0.106 (inactive)
CCCCC=C[C@@H](NC(=O)c1ccc(C(F)(F)F)cc1)c1ccccc1,1.64,-0.118 (inactive),0.423 (inactive),-0.101 (inactive),-0.222 (inactive),0.562 (inactive),-0.244 (inactive),0.291 (inactive),1.1,0.0699,0.0581 (inactive),-0.11,0.185,-3.7 (inactive),-0.587 (inactive),-1.16 (inactive)
CN1C(=O)C2C=CC(C(O)c3ccc(-c4ccccc4)s3)N(Nc3ccccc3)C2C1=O (centres undefined),-0.208,-1.02 (inactive),-1.03 (inactive),0.71 (inactive),1.6 (inactive),0.0727 (inactive),0.243 (inactive),-0.0198 (inactive),-0.985,0.148,0.844 (inactive),0.753,1.23,-4.68 (inactive),-0.11 (inactive),-0.316 (inactive)
C/C=C/CN(C(=O)C#Cc1ccccc1)[C@H](CO[Si](C)(C)C(C)(C)C)c1ccccc1,0.704,-0.161 (inactive),1.79 (inactive),-3.11 (inactive),-0.966 (inactive),-0.36 (inactive),2 (inactive),0.846 (inactive),3.51,-0.193,-0.617 (inactive),-0.109,-2.04,1.99 (inactive),-0.288 (inactive),-0.0994 (inactive)
[N-]=[N+]=NCc1ccccc1C[C@]1(C(=O)NCc2ccccc2)N=C(c2ccc(OCCCO)cc2)O[C@H]1c1ccccc1CN=[N+]=[N-],-0.907,0.831 (inactive),-0.153 (inactive),0.238 (inactive),1.32 (inactive),0.832 (inactive),3.04 (inactive),1.01 (inactive),-0.28,-0.0559,0.99 (inactive),0.628,-2.24,4.04 (inactive),-0.347 (inactive),0.0031 (inactive)
